Source: PubChem BioAssay AID977607 (Broad Institute, 2014)
In all, about 1,500 compounds went through this assay and about 460 (31%) were called active. Not shown: some 1% with an inconclusive outcome.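 Rule for the calls: active = curve reaches 40% activation over neutral controls at an AC40 no higher than the top valid tested concentration; inconclusive = no clear call, values can overlap the other calls; inactive = signal moving opposite to the expected increase, and the rest.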 These entries were drawn from the full list. Potency and affinity values are given separately.

Experiment: GLuc-reported insulin release enhancers, glucose-stimulated beta cells – cell-based, INS-1E, Gaussia luciferase, luminescence, cherry-pick, set 2, dose response (AID 977607);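 note: 0% = median of the plate neutral control wells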
Details: INS-1E GLuc insulin secretion reporter, 2-3 h, active compounds read high; at 35 µM, 100% = signal doubled over neutral wells unless noted

Max activation, inactive:
c1ccc(-c2nc(NCC3CC3)nc3ccsc23)cc1 -19.8%, COc1cc2[nH]c(-c3ccc(C)cc3)cc(=O)c2cc1OC -18.5% [at 3.8 µM, 100% = signal doubled over neutral wells], CC(=O)NN1C(=O)c2ccccc2NC1c1ccccc1O (stereo unspecified) -23.9% [at 0.42 µM, 100% = signal doubled over neutral wells], O=C(Cn1nnc(-c2ccccc2)n1)N=Nc1c(O)[nH]c2ccccc12 32.5%, COc1ccc2nc3ccccc3nc2c1NC(=O)c1ccc(Cl)cc1 -10.8% [at 0.046 µM, 100% = signal doubled over neutral wells], COc1cc(Cl)c(C)cc1NC(=O)c1ccccc1NC(=O)CN1CCN(C(C)=O)CC1 -25.4% [at 3.8 µM, 100% = signal doubled over neutral wells], COc1cc2c(cc1OC)C(Nc1ccccc1)=NC(C)(C)C2 -20.4% [at 0.005 µM, 100% = signal doubled over neutral wells], Cc1cc(Oc2cccnc2)ccc1NC(=O)Cc1cn(C)c2ccccc12 -32.7%, Cc1cc(C(=O)NC(C)CCC(C)C)c2ccccc2n1 (stereo unspecified) 29.7% [at 1.2 µM, 100% = signal doubled over neutral wells], O=C(Nc1ccccc1C(=O)N/N=C/c1ccccc1)c1ccco1 -16.8% [at 0.0016 µM, 100% = signal doubled over neutral wells], CCNC(=O)C1(C)CCCN1Cc1cccc(C(F)(F)F)c1 (stereo unspecified) -24%, CCCCNC(=O)C1(C)CCN1C(=O)Cc1cccc2ccccc12 (stereo unspecified) 11.1% [at 0.015 µM, 100% = signal doubled over neutral wells], CCOc1ccc(C(=O)NCC(=O)Nc2cc(C)ccn2)cc1OCC -21.2% [at 11 µM, 100% = signal doubled over neutral wells], Cn1c(=O)n(Cc2ccccc2Br)c2ccccc21 20.4% [at 0.0016 µM, 100% = signal doubled over neutral wells], O=c1[nH]nc(-c2ccc(F)cc2)cc1Cc1cccs1 13.5% [at 3.8 µM, 100% = signal doubled over neutral wells], Clc1ccc(-c2cc(CN3CCOCC3)no2)cc1 -22.2% [at 11 µM, 100% = signal doubled over neutral wells], CCNc1nc(NCC)nc(N(C)/N=C/c2ccco2)n1 24.3% [at 11 µM, 100% = signal doubled over neutral wells], COc1cc(C(C(=O)NC2CCCC2)N(Cc2ccco2)C(=O)c2snc(C(N)=O)c2N)cc(OC)c1OC (stereo unspecified) 22.3% [at 0.015 µM, 100% = signal doubled over neutral wells], COc1ccc(C2C3CCCCC3(O)CCN2C(=O)c2cccs2)cc1 (stereo unspecified) -22.1% [at 0.046 µM, 100% = signal doubled over neutral wells], CC1CCC(NCCNC(=O)c2ccco2)CC1 (stereo unspecified) -20.4%, Cc1cc(Br)c2c(c1)C1(OCCO1)C(=O)N2 -12%, O=C1c2cccnc2C(Nc2ccc(F)c(Cl)c2)N1Cc1cccs1 (stereo unspecified) -13.1% [at 0.135 µM, 100% = signal doubled over neutral wells], CC(=O)c1cccc(NC2c3ncccc3C(=O)N2Cc2ccco2)c1 (stereo unspecified) 50.6% [at 11 µM, 100% = signal doubled over neutral wells], C=CCN1C(=O)CSc2ccc(C(=O)OCC)cc21 -11.5% [at 3.8 µM, 100% = signal doubled over neutral wells], CCCN(Cc1nnc(-c2ccccc2Cl)o1)C(=O)c1cc2ccccc2o1 -17% [at 11 µM, 100% = signal doubled over neutral wells], Cc1cc(C)cc(N(C(=O)C(F)(F)F)C(C(=O)NC2CCCCC2)c2cccs2)c1 (stereo unspecified) 37.1% [at 0.42 µM, 100% = signal doubled over neutral wells], Cc1ccc(S(=O)(=O)N2CCN(C(=O)COC(=O)c3ccc(O)cc3)CC2)c(C)c1 -39.9%, N#CC1=C(N)Oc2n[nH]c(-c3ccc(F)cc3)c2C1c1cccnc1 (stereo unspecified) 43%, COc1ccc(S(=O)(=O)N(C)CC(=O)Nc2ccc3c(c2)OCCO3)cc1OC 41.6% [at 0.0016 µM, 100% = signal doubled over neutral wells], O=C(O)Cc1ccc(NS(=O)(=O)c2ccc3c(c2)OCCO3)cc1 -23.1% [at 0.0016 µM, 100% = signal doubled over neutral wells], O=C(N=C1SC2CS(=O)(=O)CC2N1c1ccc(F)c(Cl)c1)C1CC1 (stereo unspecified) -16.2% [at 0.046 µM, 100% = signal doubled over neutral wells], Cc1cc2nc(-c3ccccc3O)[nH]c2cc1C -13.8% [at 0.42 µM, 100% = signal doubled over neutral wells], Cc1ccc(NC(=O)c2cc(-c3ccccc3O)n[nH]2)cc1C 17.3%, O=C(c1cc(-c2ccc(F)cc2)nc2ccccc12)N1CCN(C2CCS(=O)(=O)C2)CC1 (stereo unspecified) -24.6% [at 0.0016 µM, 100% = signal doubled over neutral wells], CC(=O)c1cccc(N(CC(=O)NC2CCCCC2)C(=O)Cn2nnc(-c3ccccc3)n2)c1 -24.8% [at 0.0016 µM, 100% = signal doubled over neutral wells], CCOc1nc(-c2ccccc2)c2cc(Br)ccc2n1 13.2%
